Data on ten molecules can be found in PubChem BioAssay (NCI).

A short description of experiment [1]: NCI Yeast Anticancer Drug Screen. Data for the rad50 strain (AID 155).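 Further: 0% = growth of vehicle-only cultures of the same strain.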 The note with it: S. cerevisiae rad50 strain growth inhibition, hits give high values. Put shortly:
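Yeast carrying a defined DNA repair defect were exposed to test compounds, and growth was compared with vehicle-treated controls to give percent inhibition.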

The nature of experiment [2]: NCI Yeast Anticancer Drug Screen. Data for the mec2-1 strain (AID 157). The note with it: S. cerevisiae mec2-1 strain, hits give high values. Summed up: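 Strain: mec2-1 (DNA repair/cell cycle alteration). Compound exposure, then growth measured; inhibition expressed relative to vehicle.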
Experiment [3] is described as follows: NCI Yeast Anticancer Drug Screen. Data for the sgs1 mgt1 strain (AID 161).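 Further: 0% = growth of cultures given vehicle only.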 The note with it: S. cerevisiae sgs1 mgt1 strain, hits give high values. Put shortly:
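Mutant yeast exposed to compound; growth scored against vehicle-only wells.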

The nature of experiment [4]: NCI Yeast Anticancer Drug Screen. Data for the cln2 rad14 strain (AID 165).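 Further: 0% = growth equal to vehicle treated cultures.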 The note with it: S. cerevisiae cln2 rad14 strain, hits give high values. Put shortly: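 Compounds are applied to the cln2 rad14 yeast strain, and growth is then compared with that of vehicle-treated cultures to give inhibition.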
The nature of experiment [5]: NCI Yeast Anticancer Drug Screen. Data for the bub3 strain (AID 167). The note with it: S. cerevisiae bub3 mutant strain, hits give high values. Put shortly: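 Compounds were applied to a genetically altered yeast strain carrying a cell-cycle control defect. Growth inhibition was scored against vehicle-treated controls.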
Experiment [6] in a line: NCI Yeast Anticancer Drug Screen. Data for the mlh1 rad18 strain (AID 175). The note with it: S. cerevisiae mlh1 rad18 strain growth inhibition, hits give high values. Put shortly:
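Read-out is yeast growth inhibition, calculated against vehicle-only controls. The compound was applied to a strain engineered with DNA damage repair alterations.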

Setting [7] is: at 5.0 µM (retest, dose inferred, filed as 0.5).
Where [8] appears, read: at 50.0 µM (retest, dose inferred, filed as 5.0).

This is part of a sample that, as a whole, favours compounds with a hit. Of some 79,000 tested, about 15% had one in any assay. Unmarked numbers belong to inactive results. Active and inactive are the calls of the source. No stated cut-off is given here; in the data, active means growth inhibition above about 70%; inactive means the rest.

On to `O=C(Nc1cccc(C(F)(F)F)c1)C(Cl)=C(Cl)Cl`, for which the growth inhibition in experiment [1] (setting [7]) is 12%; in experiment [1] (setting [8]), 99% (active); in experiment [1] (at 50.0 µM), 98.5% (active); in experiment [2] (setting [7]), -1%; in experiment [2] (setting [8]), 98% (active); in experiment [2] (at 50.0 µM), 98.8% (active). Besides, the growth inhibition in experiment [3] (setting [7]) is 0%; in experiment [3] (setting [8]), 98% (active); in experiment [3] (at 50.0 µM), 98.5% (active); in experiment [4] (setting [7]), -8%; in experiment [4] (setting [8]), 99% (active); in experiment [4] (at 50.0 µM) it was 97.8% (active). For the same molecule, the growth inhibition was 0% in experiment [5] (setting [7]); 98% (active) in experiment [5] (setting [8]); 98.5% (active) in experiment [5] (at 50.0 µM); -2% in experiment [6] (setting [7]); 99% (active) in experiment [6] (setting [8]); 98.7% (active) in experiment [6] (at 50.0 µM).
As for `Clc1ccc(Cc2nc3ccccc3s2)c(Cl)c1`, the growth inhibition is 39% in experiment [1] (setting [7]); 98% (active) in experiment [1] (setting [8]); 90.8% (active) in experiment [1] (at 50.0 µM); 36% in experiment [2] (setting [7]); 99% (active) in experiment [2] (setting [8]); 93.3% (active) in experiment [2] (at 50.0 µM). For the same molecule, the growth inhibition in experiment [3] (setting [7]) is 43%; in experiment [3] (setting [8]), 99% (active); in experiment [3] (at 50.0 µM) it was 94.1% (active); in experiment [4] (setting [7]), 34%; in experiment [4] (setting [8]), 89% (active); in experiment [4] (at 50.0 µM), 91.5% (active). Moreover, the growth inhibition was 43% in experiment [5] (setting [7]); 98% (active) in experiment [5] (setting [8]); 92.5% (active) in experiment [5] (at 50.0 µM); 57% in experiment [6] (setting [7]); 99% (active) in experiment [6] (setting [8]); 92.5% (active) in experiment [6] (at 50.0 µM).
As to `CC1(C)COC(c2cccc(C(O)c3ccc(Cl)cc3)c2)=N1` (stereo not given), the growth inhibition in experiment [1] (setting [7]) is 40%; in experiment [1] (setting [8]), 99% (active); in experiment [1] (at 50.0 µM), 47%; in experiment [2] (setting [7]) it was -19%; in experiment [2] (setting [8]) it was 99% (active); in experiment [2] (at 50.0 µM), 68%. Besides, the growth inhibition in experiment [3] (setting [7]) was -23%; in experiment [3] (setting [8]), 99% (active); in experiment [3] (at 50.0 µM), 72.5% (active); in experiment [4] (setting [7]), -2%; in experiment [4] (setting [8]), 99% (active); in experiment [4] (at 50.0 µM), 40.5%. The growth inhibition in experiment [5] (setting [7]) was -21%; in experiment [5] (setting [8]) it was 99% (active); in experiment [5] (at 50.0 µM) it was 52.5%; in experiment [6] (setting [7]), 26%; in experiment [6] (setting [8]), 99% (active); in experiment [6] (at 50.0 µM), 54.1%.
For `CCOC(=O)OCCSCCOC(=O)OCC`, the growth inhibition in experiment [1] (setting [7]) was -14%; in experiment [1] (setting [8]) it was 19%; in experiment [1] (at 50.0 µM), -4.35%; in experiment [2] (setting [7]) it was -12%; in experiment [2] (setting [8]) it was 36%; in experiment [2] (at 50.0 µM), 17.6%. Further, the growth inhibition in experiment [3] (setting [7]) is -5%; in experiment [3] (setting [8]) it was 8%; in experiment [3] (at 50.0 µM), 14.2%; in experiment [4] (setting [7]) it was 15%; in experiment [4] (setting [8]) it was -6%; in experiment [4] (at 50.0 µM), 13.8%. The growth inhibition in experiment [5] (setting [7]) was -9%; in experiment [5] (setting [8]) it was 18%; in experiment [5] (at 50.0 µM), 19%; in experiment [6] (setting [7]) it was 0%; in experiment [6] (setting [8]) it was 47%; in experiment [6] (at 50.0 µM), -9.65%.
In the case of `NC(Cc1ccccc1)c1ccc2cccc3c2c1CC3` (stereo not given), the growth inhibition was -5% in experiment [1] (setting [7]); 4% in experiment [1] (setting [8]); 0.3% in experiment [1] (at 50.0 µM); -5% in experiment [2] (setting [7]); 8% in experiment [2] (setting [8]); 33.8% in experiment [2] (at 50.0 µM). Moreover, the growth inhibition in experiment [3] (setting [7]) was -2%; in experiment [3] (setting [8]) it was 25%; in experiment [3] (at 50.0 µM), 5.55%; in experiment [4] (setting [7]) it was -6%; in experiment [4] (setting [8]), -1%; in experiment [4] (at 50.0 µM), -4.25%. The growth inhibition in experiment [5] (setting [7]) is -2%; in experiment [5] (setting [8]), 9%; in experiment [5] (at 50.0 µM), 21.1%; in experiment [6] (setting [7]), -2%; in experiment [6] (setting [8]), 34%; in experiment [6] (at 50.0 µM) it was 51.5%.
With `O=C(CN1CCOCC1)Nc1nc(-c2ccc(Cl)cc2)cs1`, the growth inhibition in experiment [1] (setting [7]) was 66%; in experiment [1] (setting [8]), 94% (active); in experiment [1] (at 50.0 µM), 79.6% (active); in experiment [2] (setting [7]), 49%; in experiment [2] (setting [8]) it was 97% (active); in experiment [2] (at 50.0 µM) it was 53.8%. The growth inhibition in experiment [3] (setting [7]) was 60%; in experiment [3] (setting [8]), 99% (active); in experiment [3] (at 50.0 µM), 86.4% (active); in experiment [4] (setting [7]), 46%; in experiment [4] (setting [8]), 90% (active); in experiment [4] (at 50.0 µM), 62%. In addition, the growth inhibition was 65% in experiment [5] (setting [7]); 67% in experiment [5] (setting [8]); 77.6% (active) in experiment [5] (at 50.0 µM); 76% (active) in experiment [6] (setting [7]); 99% (active) in experiment [6] (setting [8]); 85% (active) in experiment [6] (at 50.0 µM).
On to `Cc1ccc[n+](CC(=O)C2CCC3CC4CCCCC4CC3C2)c1` (stereo not given), for which the growth inhibition in experiment [1] (setting [7]) was -2%; in experiment [1] (setting [8]) it was 38%; in experiment [1] (at 50.0 µM), 22.4%; in experiment [2] (setting [7]), -1%; in experiment [2] (setting [8]), 34%; in experiment [2] (at 50.0 µM) it was 17.7%. Further, the growth inhibition in experiment [3] (setting [7]) is -27%; in experiment [3] (setting [8]), 19%; in experiment [3] (at 50.0 µM), 37.4%; in experiment [4] (setting [7]), 0%; in experiment [4] (setting [8]) it was 31%; in experiment [4] (at 50.0 µM) it was -3.75%. Further, the growth inhibition in experiment [5] (setting [7]) was 1%; in experiment [5] (setting [8]), 29%; in experiment [5] (at 50.0 µM) it was 18.8%; in experiment [6] (setting [7]), -2%; in experiment [6] (setting [8]) it was 43%; in experiment [6] (at 50.0 µM) it was 59%.
Turning to `O=C(/C(=C/c1ccc(Cl)cc1)c1ccccc1)c1ccc(O)cc1`, the growth inhibition in experiment [1] (setting [7]) is 94% (active); in experiment [1] (setting [8]) it was 94% (active); in experiment [1] (at 50.0 µM), 95.8% (active); in experiment [2] (setting [7]), 64%; in experiment [2] (setting [8]), 97% (active); in experiment [2] (at 50.0 µM), 95.5% (active). For the same molecule, the growth inhibition in experiment [3] (setting [7]) is 94% (active); in experiment [3] (setting [8]), 94% (active); in experiment [3] (at 50.0 µM), 96.5% (active); in experiment [4] (setting [7]), 53%; in experiment [4] (setting [8]), 92% (active); in experiment [4] (at 50.0 µM) it was 92.5% (active). Also, the growth inhibition is 89% (active) in experiment [5] (setting [7]); 95% (active) in experiment [5] (setting [8]); 97.3% (active) in experiment [5] (at 50.0 µM); 96% (active) in experiment [6] (setting [7]); 95% (active) in experiment [6] (setting [8]); 97% (active) in experiment [6] (at 50.0 µM).
Take `CC1CCCC(CCN(C)CCC2CCCCC2)CC1` (stereo not given): the growth inhibition in experiment [1] (setting [7]) is 21%; in experiment [1] (setting [8]), 98% (active); in experiment [1] (at 50.0 µM), 99.3% (active); in experiment [2] (setting [7]) it was 9%; in experiment [2] (setting [8]) it was 99% (active); in experiment [2] (at 50.0 µM) it was 99.2% (active). Also, the growth inhibition in experiment [3] (setting [7]) is 35%; in experiment [3] (setting [8]), 99% (active); in experiment [3] (at 50.0 µM) it was 99.4% (active); in experiment [4] (setting [7]), 21%; in experiment [4] (setting [8]), 97% (active); in experiment [4] (at 50.0 µM), 99.1% (active). Besides, the growth inhibition in experiment [5] (setting [7]) is 7%; in experiment [5] (setting [8]) it was 79% (active); in experiment [5] (at 50.0 µM) it was 99% (active); in experiment [6] (setting [7]), 45%; in experiment [6] (setting [8]), 98% (active); in experiment [6] (at 50.0 µM), 99.1% (active).
As to `C/C(=N/O)C1CC(CCC2([N+](=O)[O-])CCC(C)(O)C(/C(C)=N/O)C2)([N+](=O)[O-])CCC1(C)O` (stereo not given), the growth inhibition in experiment [1] (setting [7]) is 0%; in experiment [1] (setting [8]), -8%; in experiment [1] (at 50.0 µM), 12.7%; in experiment [2] (setting [7]), 3%; in experiment [2] (setting [8]), -1%; in experiment [2] (at 50.0 µM) it was 11.3%. Besides, the growth inhibition in experiment [3] (setting [7]) is -1%; in experiment [3] (setting [8]), -4%; in experiment [3] (at 50.0 µM) it was -7.15%; in experiment [4] (setting [7]) it was 5%; in experiment [4] (setting [8]) it was -12%; in experiment [4] (at 50.0 µM) it was 15.3%. Also, the growth inhibition in experiment [5] (setting [7]) was 3%; in experiment [5] (setting [8]), -2%; in experiment [5] (at 50.0 µM), 90.5% (active); in experiment [6] (setting [7]), 1%; in experiment [6] (setting [8]), 0%; in experiment [6] (at 50.0 µM), 19.9%.
